Source: PubChem BioAssay (National Center for Advancing Translational Sciences (NCATS))
USP2a inh: USP2a (human) protease inhibition; actives 0.01% (n = 330,000); USP2 core, Ub-CHOP2 coupled fluorogenic reporter, 485/531; Potency, µM (titrated, usually from 38.3 µM), for the others: top-dose activity change, negative = inhibition, hits mostly inhibitors;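 further: plate controls were DMSO wells for no effect and full inhibition by NEM control for full effect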
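Deubiquitinase activity read as fluorescence (485/531 nm) after Ub-CHOP2 cleavage activates the enterokinase reporter on its substrate; USP2 core 10nM, Ub-CHOP2 and substrate 25nM each, 30min compound preincubation then 60min RT; data normalized to NEM, curves fitted.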
Tb PFK inh-1: T. brucei PFK enzyme inhibition; O15648; T. brucei PFK, ADP-Glo luminescence; Potency, µM (highest dose often 57.5 µM), inactives show top-dose activity, negative = inhibition, hits mostly inhibitors; actives 0.17% (n = 330,000);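 further: 0% = uninhibited 1x PFK enzyme wells and -100% = no-enzyme wells; nearly all actives have a fitted effect of over 60% in size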
Target sequence (O15648 whole entry, looked up): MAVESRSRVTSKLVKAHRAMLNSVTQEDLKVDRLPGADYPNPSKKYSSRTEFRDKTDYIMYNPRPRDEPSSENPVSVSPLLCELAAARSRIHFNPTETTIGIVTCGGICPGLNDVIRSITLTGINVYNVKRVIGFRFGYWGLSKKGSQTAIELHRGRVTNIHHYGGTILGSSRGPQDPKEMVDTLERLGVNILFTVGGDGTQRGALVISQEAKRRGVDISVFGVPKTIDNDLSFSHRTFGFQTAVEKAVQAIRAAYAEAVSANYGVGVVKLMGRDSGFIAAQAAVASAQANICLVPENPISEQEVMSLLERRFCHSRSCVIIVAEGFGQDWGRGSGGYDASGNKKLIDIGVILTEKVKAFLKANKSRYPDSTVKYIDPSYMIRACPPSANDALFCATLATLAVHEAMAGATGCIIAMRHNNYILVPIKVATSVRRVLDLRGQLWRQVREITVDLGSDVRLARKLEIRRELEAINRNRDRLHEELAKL
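PFK 1.25 nM, F6P 0.5 mM, ATP 0.1 mM, 0.1 M TEA pH 8.0, 5 mM MgCl2, 0.01% Tween20, 0.1% BSA; 45 min RT. ADP-Glo readout. qHTS titration up to 57 uM; curves fitted, compounds curve-classed.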
p53 reactivation: re-activators of mutant p53; H1299 p53-A138V BP100-luciferase reporter, luminescence, 24 h; actives 0.063% (n = 320,000); Potency, µM (highest dose often 92.2 µM), without a hit: top-dose activity change, positive = activation, most hits filed as activators; AID 504706; further: % of control where 0% means no effect; nearly all actives have a fitted effect of over 45% in size
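p53-null H1299 cells stably carrying temperature-sensitive p53-A138V and a BP100-luciferase reporter were pinned with compounds (4-point, 1:5 series) and held 24 hrs at 37 deg C. Luminescence was read 10 min after detection reagent.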
GLS inhibitor: inhibitors of human glutaminase (GLS); actives 0.21% (n = 410,000); O94925; Potency, µM (top dose mostly 45.5 µM), inactives show at the top dose activity change, negative = inhibition, most hits filed as inhibitors; GLS enzymatic activity, qHTS titration; further: on the % scale 0 is the no-effect control and ±100 the full control effect
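hKGA in 45 mM KH2PO4 (pH 8.2), 0.02% Tween-20 with compound, then 1mM L-Glutamine (stock as added) plus glutamate oxidase/HRP/Amplex red coupling mix. Fluorescence read initially and after 30 min at RT; signal change reflects glutamate formation.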
Tb PFK KinaseGlo: inhibits T. brucei PFK measured by ATP depletion | shares compounds with Tb PFK inh-1 | Tb PFK enzyme, ATP depletion, Kinase-Glo Plus luminescence | Potency, µM (highest dose often 57.5 µM), for the others: at the top dose inhibition | actives 47% (n = 1,100); calls by dose curve; further: nearly all actives have a fitted effect of over 60% in size
Tb PFK inh-2: T. brucei PFK enzyme inhibition, hit validation | purified T. brucei PFK, ADP-Glo luminescence, 45 min | actives 41% (n = 1,100) | Potency, µM (titrated, usually from 57.5 µM), inactives show at the highest dose activity change, negative = inhibition, usual class: inhibitors | AID 504637 | shares compounds with Tb PFK inh-1;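 further: plate controls were full PFK enzyme control for no effect and no enzyme control for full effect; nearly all actives have a fitted effect of over 60% in size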
* = called active by the depositor; ? = inconclusive; nt = not tested or not shown; [ ] = another dose, or the depositor's remark. Most compounds without a hit are left out; they make up all but 0.39% or so of the library. Unless noted, the call rests on the fitted dose curve; in most records, active means well fitted curve in the direction sought with a large enough effect; inconclusive means small, poorly fitted or top-dose-only effect, or another doubt; inactive means no such curve, though single readings can be large; an effect the other way counts as inactive or inconclusive. Potency means the concentration at half of the fitted maximal effect.

SMILES	USP2a inh	Tb PFK inh-1	p53 reactivation	GLS inhibitor	Tb PFK KinaseGlo	Tb PFK inh-2
COc1ccc(/C=C/C(=O)Nc2ccccc2C(=O)O)cc1	1.2%	?	-8.2%	-1.7%	-30.9%	?
Cc1ccccc1-c1ccc2c(c1)C1c3c(-c4ccccc4)nnn3-c3ccccc3C(=O)N1CC2 (stereo not given)	nt	nt	nt	7.0%	nt	nt
C[C@]12CC[C@@H]3c4ccc(OC(=O)N(CCCl)CCCl)cc4CC[C@@H]3[C@H]1CC[C@@H]2OP(=O)(O)O	nt	nt	nt	-15.0%	nt	nt
Cc1noc(C)c1COc1ccc(C(=O)NNC(=O)c2ccccc2O)cc1	0.0%	5.36µM*	1.3%	9.4%	7.3%	5.7%
C=C(C)C(=O)Nc1cccc(C2=NOC3(C2)C[C@@H](C(N)=O)N(C(=O)/C(C)=C/C)C3)c1 (stereo not given in full)	1.4%	3.38µM*	-3.1%	?	0.19µM*	0.169µM*
Nc1cc(N)cc(C(=O)Nc2ccc3c(c2)C(=O)NC3=O)c1	0.4%	?	-0.5%	7.0%	?	?
CC[C@@H]1[C@@H]2C[C@H]3[C@H]4N(C)c5ccccc5[C@@]45C[C@@H]([C@@H]2[C@@H]5O)N3[C@H]1O	nt	nt	nt	28.1%[20 µM]	nt	nt
O=C(Cn1cnc2ccccc2c1=O)NCCC(=O)N1CCC2(CC1)OCCO2	2.2%	-0.2%	-19.8%	10.9%	nt	nt
NS(=O)(=O)c1ccc(NC(=S)Nc2cc(Cl)c(Cl)cc2Cl)cc1	-0.7%	?	-4.2%	-4.6%	26.9µM*	?
NC1(c2ccccc2)CCCCC1	nt	nt	nt	3.8%[99.4 µM]	nt	nt
Cc1nn(C)cc1/C=N\NC(=O)c1ccc(Cn2cc(Cl)cn2)cc1	-0.4%	26.9µM*	6.6%	-2.8%	9.53µM*	?
NC(Cc1ccccc1)c1nn[nH]n1 (stereo not given)	nt	nt	nt	-14.5%	nt	nt
Cc1ccc(NC(=O)CN2C(=O)CN=C(c3ccccc3)c3ccccc32)cc1Cl	nt	nt	nt	-8.4%	nt	nt
CCCC(C)C1(CC)C(=O)NC(=S)NC1=O (stereo not given)	nt	nt	nt	3.9%	nt	nt
CN1C(=O)NC(=O)/C(=C/c2ccc([N+](=O)[O-])o2)C1=O	5.2%	?	0.7%	118.5%	nt	nt
CC(C)NC(=S)NNc1nc2ccccc2s1	1.5%	?	3.8%	?	8.49µM*	7.57µM*
COc1ccc(CNc2nc(Cl)c(C#N)s2)cc1	-0.6%	12µM*	9.0%	-3.2%	7.57µM*	13.5µM*
O=C(O)C1OC(Oc2cc3oc(-c4ccccc4)cc(=O)c3c(O)c2O)C(O)C(O)C1O (stereo not given)	-0.5%	6.75µM*	14.0%	-29.6%	?	9.53µM*
COc1cc(C(=O)NN=Cc2ccc(N(CCCl)CCCl)cc2)cc(OC)c1OC	nt	nt	nt	2.3%	nt	nt
NS(=O)(=O)c1ccc(NC(=S)NCc2cccc(Cl)c2)cc1	1.9%	?	-22.0%	-6.2%	1.51µM*	2.39µM*
O=C1C(SCCO)=C(SCCO)C(=O)c2ccccc21	0.9%	9.53µM*	-17.5%	?	0.601µM*	?
O=C(COc1ccccc1Cl)N1CCN(CCc2ccccn2)CC1	nt	nt	nt	-0.5%	nt	nt
C=CCN1Cc2ccccc2-n2nncc2C1	nt	nt	nt	5.8%	nt	nt
CC(C)(C)CC(C)(C)c1ccc(O)cc1	nt	nt	nt	11.2%[99.4 µM]	nt	nt
CCOc1ccc(CN(CCc2ccc3c(c2)OCO3)Cc2cccc(Br)c2)cc1	nt	nt	nt	-7.0%	nt	nt
CC(CNc1ccccc1O)C(=O)O (stereo not given)	-0.4%	23.9µM*	4.0%	34.1%	?	?
C=C(C)C(=O)Nc1cccc(C2=NOC3(C2)C[C@@H](C(N)=O)N(C(=O)/C=C/C=C/C)C3)c1 (stereo not given in full)	-0.6%	3.79µM*	5.2%	11.2µM*	0.135µM*	0.19µM*
